# Records with an inconclusive call do not appear. Unmarked numbers belong to inactive results. Active and inactive are the calls of the source. Calls follow the shape of the dose curve; as a rule, active = well fitted inhibition curve with a large enough effect; inconclusive = small, poorly fitted or top-dose-only effect; inactive = flat fitted curve, though single readings scatter.
# Assays:
# CRL-7250 = normal cell line; assay: Cytotoxic Profiling of Annotated Libraries Using Quantitative High-Throughput Screening (AID 1296008); settings: Five cell lines viability, CellTiter-Glo ATP luminescence, 48-72 h; max response: stronger effect = lower value; as to max response: % is scaled to controls: 0 for no effect and ±100 for the full control effect
# Summary of the method: (§1)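 Cells exposed to compounds for 48 or 72 hr at 37 degrees Celsius. Viability read as ATP-coupled luminescence with CellTiter-Glo after 10 min at room temperature.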
# HEK293 = assay: as above; settings: Five cell lines viability, CellTiter-Glo ATP luminescence, 48-72 h; max response: stronger effect = lower value
# Summary of the method: as §1
# KB-3-1 = assay: as above; settings: Five cell lines viability, CellTiter-Glo ATP luminescence, 48-72 h; max response: stronger effect = lower value
# Summary of the method: as §1
# HaCat = assay: as above; settings: Five cell lines viability, CellTiter-Glo ATP luminescence, 48-72 h; max response: stronger effect = lower value
# Summary of the method: as §1
# SC27B = assay: qHTS profiling for inhibitors of Plasmodium falciparum proliferation (AID 504749); settings: P. falciparum in erythrocytes, SYBR Green DNA, 72 h; series mostly up to 28.7 µM
# Summary of the method: (§2)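 P. falciparum-infected erythrocytes (0.3% parasitemia, 2.5% hematocrit) incubated with compound 72 h at 37 C, 5% CO2. Parasite DNA detected by SYBR Green after lysis, overnight at room temperature; normalised to 0.29 uM artemisinin and DMSO.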
# TAB109 = assay: as above; settings: P. falciparum in erythrocytes, SYBR Green DNA, 72 h; series mostly up to 28.7 µM
# Summary of the method: as §2
# TAB113 = assay: as above; settings: P. falciparum in erythrocytes, SYBR Green DNA, 72 h; series mostly up to 28.7 µM
# Summary of the method: as §2
# TAB165 = assay: as above; settings: P. falciparum in erythrocytes, SYBR Green DNA, 72 h; series mostly up to 28.7 µM
# Summary of the method: as §2
# W2 = assay: as above; settings: P. falciparum in erythrocytes, SYBR Green DNA, 72 h; series mostly up to 28.7 µM
# Summary of the method: as §2
# Also: nearly all actives have a fitted effect of over 60% in size.
# Potency is read from the fitted curve at half-maximal effect.
smiles,measurement,setting,value
O=C(O)Cc1ccccc1Oc1ccc(Cl)cc1Cl,max response,CRL-7250,1.12%
same,max response,HEK293,3.66%
same,outcome,KB-3-1,inactive
CC(C)OC(=O)c1cc2c(OCC(O)CNC(C)(C)C)cccc2[nH]1 (stereo unspecified),max response,CRL-7250,-22.1%
same,max response,HaCat,-9.3%
O=C(c1cc(O)c(O)c(O)c1)c1ccc(O)c(O)c1O,max response,CRL-7250,-19.4%
same,max response,HaCat,-2.77%
CCC(CN)=C(c1ccccc1)c1ccccc1,outcome,CRL-7250,inactive
same,max response,HaCat,1.4%
CN(C)[C@@H]1C(=O)C(C(N)=O)=C(O)[C@@]2(O)C(=O)C3=C(O)c4c(O)cccc4C[C@H]3C[C@@H]12,max response,CRL-7250,-0.669%
same,max response,HaCat,-5.74%
Cc1ccc(CCn2c3c(c4cc(Cl)ccc42)CN(C)CC3)cn1,max response,CRL-7250,-3.39%
same,outcome,HaCat,inactive
O=C1Nc2ccccc2C1(c1ccc(O)cc1)c1ccc(O)cc1,Potency,CRL-7250,23.7 µM (active)
same,max response,HaCat,-55.1%
O=C1NC(=O)/C(=C/c2ccc3c(c2)OC(F)(F)O3)S1,max response,CRL-7250,4.23%
same,max response,HaCat,-3.64%
CCCC(=O)O[C@]1(C(=O)CCl)[C@@H](C)C[C@H]2[C@@H]3CCC4=CC(=O)C=C[C@]4(C)[C@@]3(F)C(=O)C[C@@]21C,max response,CRL-7250,-8.55%
same,max response,HaCat,-2.69%
CCCCNc1ccc(C(=O)OCCN(CC)CC)cc1,max response,CRL-7250,-6.06%
same,max response,HaCat,-28.3%
same,max response,KB-3-1,-0.138%
N#CSCC(=O)O,max response,HEK293,0.303%
same,outcome,HaCat,inactive
CCOC(=O)C1=C(C)NC(C)=C(C(=O)OCC)C1c1ccccc1/C=C/C(=O)OC(C)(C)C,Potency,HEK293,7.5 µM (active)
CCOC(=O)Cn1cccc1-c1nc(-c2ccc(OC)cc2)c(-c2ccc(OC)cc2)s1,Potency,HEK293,8.2 µM (active)
same,max response,HaCat,-29.1%
CC(=O)O[C@@H]1C(=O)O[C@@H]2[C@H]1OC(=O)[C@@H]2OC(C)=O,max response,HEK293,-3.32%
O=C1Nc2cc(Cl)ccc2Oc2ccccc21,outcome,HEK293,inactive
same,outcome,HaCat,inactive
CCCCCCCCCCCCCCCC[n+]1ccccc1,Potency,SC27B,10 µM (active)
same,Potency,TAB109,8.91 µM (active)
same,Potency,TAB113,5.01 µM (active)
same,Potency,TAB165,4.47 µM (active)
same,Potency,W2,1.51 µM (active)
same,Potency,CRL-7250,1.5 µM (active)
same,Potency,HaCat,5.96 µM (active)
same,Potency,KB-3-1,14.6 µM (active)
Oc1cccc2[nH]ccc12,max response,HEK293,2.46%
same,max response,HaCat,-5.11%
Nc1cccc2c(N)cccc12,Potency,HEK293,34.4 µM (active)
same,outcome,HaCat,inactive
same,max response,KB-3-1,15.8%
CN1CC[C@H](c2c(O)cc(O)c3c(=O)cc(-c4ccccc4Cl)oc23)[C@H](O)C1,Potency,CRL-7250,0.266 µM (active)
same,Potency,HaCat,0.75 µM (active)
same,Potency,KB-3-1,1.03 µM (active)

# From PubChem BioAssay (NCATS)
